Assay outcomes deposited in PubChem by National Center for Advancing Translational Sciences (NCATS).
Shown are actives, neighbours in structure and some others; about 1.2% of the full set was active somewhere.
KCNH2 3.1 inh – KCNH2 3.1 (human) potassium channel inhibition; U2OS KCNH2 3.1, thallium flux FluxOr; stronger effect = lower value; activity change, % (tested at about 1.8 µM); hit rate 0.95% among 340,000;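 active means maximum activity change below -70%; inconclusive means maximum activity change from -70% to -50%; inactive means maximum activity change above -50%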;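 further: thallium influx rate constant from kinetic fluorescence after stimulation buffer; on the % scale 0 is the no-effect control and ±100 the full control effect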
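Kinetic fluorescence (2 min after stimulation buffer) measures Tl+ influx through KCNH2 3.1 expressed by viral transduction in U2OS cells; the rate constant is normalized against DMSO controls serving as positive and negative references.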
KCNH2 WT inh – KCNH2 (human, wildtype) channel inhibition; AID 720551; hit rate 0.37% among 340,000; activity change, % at 1.84 µM; Q12809; U2OS, BacMam KCNH2, thallium flux FluxOr; stronger effect = lower value;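 active means maximum activity change below -70%; inconclusive means maximum activity change between -70% and -50%; inactive means maximum activity change above -50%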; further: on the % scale 0 is the no-effect control and ±100 the full control effect
Target sequence (Q12809 whole entry, looked up): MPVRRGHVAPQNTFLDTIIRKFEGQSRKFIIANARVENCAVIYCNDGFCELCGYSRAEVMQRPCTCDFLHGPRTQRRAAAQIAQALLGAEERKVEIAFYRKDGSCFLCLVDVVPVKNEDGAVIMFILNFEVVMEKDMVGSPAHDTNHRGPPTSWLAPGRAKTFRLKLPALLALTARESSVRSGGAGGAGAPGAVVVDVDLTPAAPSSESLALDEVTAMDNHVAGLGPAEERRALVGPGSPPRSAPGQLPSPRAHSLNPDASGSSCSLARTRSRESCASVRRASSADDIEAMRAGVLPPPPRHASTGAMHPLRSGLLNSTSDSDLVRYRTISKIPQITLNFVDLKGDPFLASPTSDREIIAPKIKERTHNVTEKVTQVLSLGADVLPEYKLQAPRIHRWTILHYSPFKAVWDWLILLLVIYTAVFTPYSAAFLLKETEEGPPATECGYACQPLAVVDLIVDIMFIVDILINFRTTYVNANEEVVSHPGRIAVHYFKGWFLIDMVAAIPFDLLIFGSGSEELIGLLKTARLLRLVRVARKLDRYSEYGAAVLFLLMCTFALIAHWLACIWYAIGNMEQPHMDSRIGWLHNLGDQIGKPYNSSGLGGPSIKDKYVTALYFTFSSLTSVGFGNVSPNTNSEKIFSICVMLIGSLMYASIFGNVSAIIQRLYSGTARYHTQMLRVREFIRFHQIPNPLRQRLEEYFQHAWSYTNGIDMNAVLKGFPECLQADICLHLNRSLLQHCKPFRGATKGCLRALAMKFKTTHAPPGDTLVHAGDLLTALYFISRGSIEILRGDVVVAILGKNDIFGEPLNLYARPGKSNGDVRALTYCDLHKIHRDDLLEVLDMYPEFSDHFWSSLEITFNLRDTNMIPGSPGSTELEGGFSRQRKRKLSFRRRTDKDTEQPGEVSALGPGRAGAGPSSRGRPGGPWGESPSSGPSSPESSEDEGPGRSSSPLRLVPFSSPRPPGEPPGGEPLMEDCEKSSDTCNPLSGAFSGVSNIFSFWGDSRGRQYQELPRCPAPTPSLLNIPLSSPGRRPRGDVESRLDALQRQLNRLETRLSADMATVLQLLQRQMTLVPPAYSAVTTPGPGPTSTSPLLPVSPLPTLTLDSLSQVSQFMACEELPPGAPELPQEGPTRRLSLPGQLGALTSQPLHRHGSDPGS
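U2OS cells transduced with wild-type KCNH2 virus are loaded with FluxOr dye for 45 min, and thallium flux is measured in kinetic reads before and after stimulation buffer. Rate constants are normalized to DMSO controls.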
TRPV1 ag – human TRPV1 agonism | Q8NER1 | TRPV1-expressing cells, Fluo-8 calcium influx, agonist mode | activation, % at 8.33 µM | hit rate 0.19% among 320,000 | AID 540275; in the data active means activation above about 80%; inconclusive means between about 30% and that limit; further: 0% is about no effect
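TRPV1-expressing cells were cultured overnight at 35.5C and loaded with Fluo-8 calcium dye for 40 to 90 min at room temperature. After a 10 s baseline, compound was added and calcium influx was read kinetically for 3 min (ex 480/em 520 nm).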
TRPV1 potentiator – enhances activation of the human vanilloid receptor TRPV1; Q8NER1; TRPV1-expressing cells, Fluo-8 calcium influx, capsaicin EC20 potentiation; potentiation, % at 8.33 µM; hit rate 0.02% among 320,000; AID 540277; in the data active means potentiation above about 80%; inconclusive means between about 30% and that limit; further: 0% is about no effect
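TRPV1-expressing cells were cultured overnight at 35.5C and loaded with Fluo-8 calcium dye for 40 to 90 min at room temperature. After a 10 s baseline, compound was added and calcium influx was read kinetically for 3 min (ex 480/em 520 nm).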
* = called active by the depositor; ? = inconclusive; . = no result given.

SMILES	KCNH2 3.1 inh	KCNH2 WT inh	TRPV1 ag	TRPV1 potentiator
O=C(CC1CC2CCC1C2)N1CCN(S(=O)(=O)c2ccc(F)cc2)CC1 (stereo not drawn)	13	-81*	.	.
O=C(c1ccc(-c2cccc(Cl)c2)o1)N1CCN(c2ccc([N+](=O)[O-])cc2)CC1	-101*	?	2	-7
O=C(Cn1c(=O)oc2ccccc21)N1CCOCC1	2	.	-1	0
O=C(CN1CCN(C(=O)CNC(=O)c2ccc(-c3ccccc3)cc2)CC1)Nc1ccccc1Cl	-84*	15	.	.
Cc1ccc(S(=O)(=O)N2CCCN(C(C)c3nc4ccccc4c(=O)[nH]3)CC2)cc1 (stereo not drawn)	-1	-280*	4	3
Cc1ccc(S(=O)(=O)NCCc2nnc3ccc(N4CCOCC4)nn23)cc1	-5	0	.	.
COc1ccc(CN2CCC(Cc3ccccc3)CC2)cc1OC	1	26	2	-8
O=C(NCC1CCCO1)c1cccc(S(=O)(=O)Nc2ccc(F)cc2)c1 (stereo not drawn)	-22	39	0	11
CCOc1ccc(C(=O)CC(C(=O)O)N2CCCCC2)cc1 (stereo not drawn)	5	-42	1	-1
CN1C(C(=O)NCCc2cccs2)CC2Cn3c(nc4cc(Cl)c(Cl)cc43)C21 (stereo not drawn)	-10	8	2	5
CCC1CCC(N2CCN(c3ccc([N+](=O)[O-])cc3)CC2)CC1 (stereo not drawn)	-101*	-124*	-10	-2
O=C(COc1ccc(Br)cc1)NCCNC(=O)c1ccccn1	12	-8	2	-15
CC1CCCCC1NC(=O)CN1CCC(NC(=O)c2ccc([N+](=O)[O-])cc2)CC1 (stereo not drawn)	-3	18	1	-10
COC(=O)c1cc(OC)c(OC)cc1NC(=O)CN1CCOCC1	5	-236*	-1	-4
O=C(CN1CCN(C(=O)CNC(=O)c2ccc3c(c2)OCO3)CC1)Nc1ccccc1Cl	-4	2	16	-21
Cc1ccc2oc(=O)n(CC(=O)N3CCOCC3)c2c1	-8	-142*	0	-12
O=C(CCCOc1ccccc1)Nc1ccc(Cl)cn1	-105*	0	?	-11
Cc1ccc(-n2cc(CN3CCC(O)(c4ccccn4)CC3)c(-c3ccc(F)cc3)n2)cc1	-73*	?	-3	-13
NS(=O)(=O)c1cccc(NC(=O)/C=C/c2cccs2)c1	0	-6	94*	-7
CCOC(=O)c1c(N)nn(C(C)=O)c1-c1ccccc1	-73*	-8	-1	-7
Cc1ccc(CNS(=O)(=O)c2ccc(-c3cnc(C4CC4)o3)cc2)cc1	-89*	-14	6	27
CC(C)N(Cc1ccccc1)C(=O)C1CCCN(c2ncnc3c2nc2n3CCCCC2)C1 (stereo not drawn)	-98*	-6	?	-12
CC1CCN(C(=O)CSCc2ccc(Cl)cc2)CC1	-11	-8	19	-14
O=C(Nc1ccc2nc(-c3ccco3)c(-c3ccco3)nc2c1)N1CCCC1	.	.	-3	-6
COc1cc(OC)cc(C(=O)NCC(=O)N2CC=C(c3ccccc3)CC2)c1	0	4	3	13
SMILES	KCNH2 3.1 inh	KCNH2 WT inh	TRPV1 ag	TRPV1 potentiator
Cc1ccccc1CN1CCc2c(OCC(=O)N3CCCc4ccccc43)cccc2C1=O	-15	-123*	-1	1
O=C(CN1C(=O)CCC1=O)Nc1nc(-c2ccc3ccccc3c2)cs1	-1	-10	-3	-3
COc1cccc(NC(=O)CN2C(=O)CSc3nc(C)cc(C)c32)c1	-7	-4	-2	2
Cc1cn([C@H]2C[C@H](O)[C@@H](CCC(=O)NCCc3cnc[nH]3)O2)c(=O)[nH]c1=O	-2	5	.	.
O=[N+]([O-])c1ccc(N2CCN(S(=O)(=O)c3ccccc3)CC2)cc1	-84*	-80*	-4	-3
COc1ccc(C(=O)NC2CC2)cc1OC1CCN(Cc2cc(C)c(C)cc2C)CC1	-75*	?	24	4
CCN(CC(=O)Nc1c(F)cccc1F)C(=O)c1cccc(S(=O)(=O)NCc2ccccc2)c1	5	-219*	-1	13
COc1ccc(C(=O)N/N=C/c2ccc(OC)c(CN3CCCc4ccccc43)c2)cc1	-5	3	4	3
CN(/N=C/c1ccc(-c2ccc([N+](=O)[O-])cc2)o1)c1ccccc1	-72*	-38	14	12
O=C(Nc1ccc(S(=O)(=O)N2CCCC2)cc1)C1CCN(S(=O)(=O)c2ccc(F)cc2)CC1	-106*	-2	?	-18
Cc1ccc(C)c(S(=O)(=O)N2CCNCC2)c1	0	2	1	8
O=Cc1cc([N+](=O)[O-])ccc1N1CCN(Cc2ccc3c(c2)OCO3)CC1	-86*	?	2	11
CSc1ccc(CN2CCN(Cc3ccc([N+](=O)[O-])cc3)CC2)cc1	-110*	-112*	9	0
Cc1nc(N2CCN(c3ccccn3)CC2)c2c(C)c(C(=O)Nc3ccccc3F)sc2n1	-45	5	6	20
Cc1ccnc(NC(=O)CNC(=O)c2ccc3ccccc3c2)c1	-16	12	8	-7
CCN1C(=O)[C@H]2[C@@H](c3ccc(OC)cc3)N[C@]3(CCCN(Cc4ccc(OC)cc4)C3=O)[C@H]2C1=O	-4	-12	.	.
CN1C(=O)C(C)(C)N(C(=O)c2cccc([N+](=O)[O-])c2)c2ccccc21	-100*	0	?	9
OCC1(Cc2ccc(Cl)cc2)CCN(Cc2ccccc2F)CC1	?	11	13	-8
Cc1ccc(-c2nc(NC(=O)c3nn(C)cc3[N+](=O)[O-])sc2C)cc1C	-82*	4	-1	-11
CCOC(=O)c1nn(-c2ccc(Br)cc2)cc1C(=O)c1cccc2ccccc12	-104*	-4	-1	-4
COCC(C)OC(=O)C(C#N)c1nc2ccccc2nc1N1CCN(Cc2ccccc2)CC1 (stereo not drawn)	-26	12	.	.
CCOC(=O)C1C(=O)NC(C(=O)OCC)(C(=O)OCC)C1C(C)CC (stereo not drawn)	-1	-24	.	.
c1ccc(Nc2ncnc3sc4c(c23)CCC4)cc1	11	-4	?	-15
CN(C)S(=O)(=O)Nc1ccccc1F	-80*	-6	-2	0
COc1ccc2ncccc2c1Cc1c(OC)ccc2ncccc12	-25	-2	.	.
CC1CCN(CCCCOc2ccccc2-c2ccccc2)CC1	-80*	-71*	10	-6
CCC(C)Sc1cc(-c2nc3ccccn3c2NC2CCCCC2)ccc1OC (stereo not drawn)	-149*	3	0	-12
